Measurements published in the supplement of paper PMC5662767.

System: Drosophila S2 cl14 SmoIP sensor cells
Assay: normalized SmoIP GFP fluorescence (untreated unstimulated = 0%, untreated Hh-stimulated = 100%); higher = more Smo activation sensor fluorescence
Conditions: compound concentration: 2 uM, 24 h
[1] = stimulation: Hh conditioned medium (+Hh)
[2] = stimulation: mock conditioned medium (-Hh)
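Further: flow cytometry read-out as median GFP intensity of gated cells, compounds added 30 min before Hh-conditioned or mock medium, mock-treated cells serving as unstimulated baseline.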

O=C1NC(=O)C(=Cc2ccc(-c3ccc(F)cc3)o2)S1 (stereo in doubt)
normalized SmoIP GFP fluorescence [1]: 102%
normalized SmoIP GFP fluorescence [2]: -2.48%

COc1cc(N2CCC(N3CCN(C)CC3)CC2)ccc1Nc1ncc(Cl)c(Nc2ccccc2S(=O)(=O)C(C)C)n1
normalized SmoIP GFP fluorescence [1]: 109%
normalized SmoIP GFP fluorescence [2]: 10.2%

Cc1cc(OCCCS(C)(=O)=O)cc(C)c1-c1cccc(COc2ccc3c(c2)OC[C@H]3CC(=O)O)c1
normalized SmoIP GFP fluorescence [1]: 120%
normalized SmoIP GFP fluorescence [2]: -6.79%

CCOC(=O)[C@H](CCc1ccccc1)N[C@H]1CCCN2CCC[C@H](C(=O)O)N2C1=O [cilazapril-monohydrate-inhibace]
normalized SmoIP GFP fluorescence [1]: 111%
normalized SmoIP GFP fluorescence [2]: 6.28%

CCc1cc2c(cc1N1CCC(N3CCOCC3)CC1)C(C)(C)c1[nH]c3cc(C#N)ccc3c1C2=O
normalized SmoIP GFP fluorescence [1]: 148%
normalized SmoIP GFP fluorescence [2]: 8.36%

O=C(NCc1cccc(O)c1)Nc1nc(-c2ccncc2)cs1
normalized SmoIP GFP fluorescence [1]: 107%
normalized SmoIP GFP fluorescence [2]: -2.93%

Cc1ccc(C(=O)Cn2c3c(sc2=N)CCCC3)cc1 [pifithrin-alpha]
normalized SmoIP GFP fluorescence [1]: 98.6%
normalized SmoIP GFP fluorescence [2]: -1%

CNCc1ccc(-c2cc(-c3nc(-c4ccc(S(=O)(=O)C(C)C)cc4)cnc3N)on2)cc1
normalized SmoIP GFP fluorescence [1]: 123%
normalized SmoIP GFP fluorescence [2]: 28.9%

C[C@H](Cc1cc2c(c(C(N)=O)c1)N(CCCO)CC2)NCCOc1ccccc1OCC(F)(F)F [Silodosin(Rapaflo)]
normalized SmoIP GFP fluorescence [1]: 83.5%
normalized SmoIP GFP fluorescence [2]: -7.81%

COc1cc(OC)c(/C=C/S(=O)(=O)Cc2ccc(OC)c(NCC(=O)O)c2)c(OC)c1
normalized SmoIP GFP fluorescence [1]: 79.7%
normalized SmoIP GFP fluorescence [2]: -1.34%

N#C/C(=C(/N)Sc1ccc(N)cc1)c1ccccc1C(F)(F)F
normalized SmoIP GFP fluorescence [1]: 131%
normalized SmoIP GFP fluorescence [2]: 10.2%

CNC(CC(=O)O)C(=O)O (stereo not drawn) [nmda-n-methyl-d-aspartic-acid]
normalized SmoIP GFP fluorescence [1]: 101%
normalized SmoIP GFP fluorescence [2]: -3.16%
